Most compounds without a hit are left out; they make up all but 3.8% or so of the library.
HT1080-NT tox: qHTS for induction of synthetic lethality in tumor cells producing 2HG: qHTS for the HT-1080-NT fibrosarcoma cell line | HT-1080-NT fibrosarcoma viability, CellTiter-Glo ATP luminescence, 48 h | Potency, µM (titrated, usually from 46.1 µM), for inactives: at the highest dose activity, negative = less viability, most hits filed as cytotoxic | 360,000 tested, 1.6% active;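 note: NT is the 2HG producing partner of a matched IDH1 knockdown line; 0% = DMSO-treated cells and -100% = media-only wells without cells; nearly all actives have a fitted effect of over 55% in size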
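Luminescent CellTiter-Glo readout after 48 hours of compound exposure at 37 degrees C defined viability of HT-1080-NT cells. Activity was normalized to DMSO wells and cell-free media wells; concentration-response curves were fitted and assigned curve classes.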
ATXN viability: Viability Counterscreen for Primary qHTS for Inhibitors of ATXN expression. S2 cells (HEK-293 line with an ATXN2-luciferase reporter) viability, CellTiter-Fluor protease fluorescence, 24 h. Potency, µM (doses to about 56.7 µM), usual class: cytotoxic. 400,000 tested, 0.49% active; note: nearly all actives have a fitted effect of over 40% in size
HepG2 tox: qHTS for Inhibitors of TGF-b: Cytotox Counterscreen; 410,000 tested, 0.76% active; Potency, µM (titrated, usually from 46.1 µM), without a hit: at the highest dose activity change, negative = cytotoxicity, usual class: cytotoxic; AID 588856, 2011; HepG2 CAGA-GFP viability, ATP luminescence, 18 h
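HepG2 CAGA-GFP cells (1000/well, DMEM with 1% FBS) received compound, then TGF-beta at 500 pg/mL final, and were incubated 18 hours at 37 degrees C. Viability was read by CellTiter-Glo luminescence. Media-only wells were set as complete cell-killing and DMSO as no toxicity.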
ATXN2 expr inh: Primary qHTS for Inhibitors of ATXN expression. AID 1745845, 2022. 360,000 tested, 0.72% active. Potency, µM (highest dose often 57 µM), without a hit: top-dose activity change, negative = inhibition, usual class: inhibitors. HEK-293 ATXN2-luciferase reporter, luminescence, 24 h; note: % is set by controls: 0 for no effect and ±100 for the full control effect; nearly all actives have a fitted effect of over 55% in size
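ATXN2-luciferase reporter cells (luciferase flanked by upstream and downstream ATXN2 gene portions) were treated 24 h at 37 °C with compounds at up to 57 uM. SteadyGlo luminescence gave expression; GF-AFC fluorescence gave viability.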
HT1080 IDH1KD tx: qHTS for induction of synthetic lethality in tumor cells producing 2HG: qHTS for the HT-1080-IDH1KD cell line. HT-1080 IDH1 knockdown viability, ATP luminescence, 48 h. Potency, µM (highest dose often 46.1 µM), for the others: at the highest dose activity, negative = toxicity, usual class: cytotoxic. 360,000 tested, 2% active. AID 686971, 2013;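 note: 0% = DMSO wells and -100% = cell-free medium wells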
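CellTiter-Glo luminescence after 48 h compound exposure at 37 degrees C of IDH1-knockdown HT-1080 cells in 5% FBS RPMI. %Activity scaled between DMSO wells and cell-free media wells, with curves fitted and assigned curve classes.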
TGFb SMAD3 inh: qHTS for Inhibitors of TGF-b | 410,000 tested, 1.2% active | Potency, µM (doses to about 46.1 µM), for inactives: at the top dose activity, negative = inhibition, most hits filed as inhibitors | HepG2 CAGA-GFP TGF-b/SMAD3 reporter, GFP fluorescence, 18 h; TGF-beta stimulated, 500 pg/mL final; note: % is set by controls: 0 for no effect and ±100 for the full control effect; nearly all actives have a fitted effect of over 65% in size
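HEPG2 CAGA-GFP cells (1000/well, DMEM with 1% FBS) were pre-incubated 2 h at 37 degrees C, given compound by pin tool, then stimulated with TGF-beta at 500 pg/mL final for 18 h before per-cell GFP fluorescence imaging.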
The depositor's hits bear a star; ! = not confirmed by another sample. Calls come from the whole dose curve; as a rule, active = well fitted curve in the direction sought with a large enough effect; inconclusive = small, poorly fitted or top-dose-only effect, or another doubt; inactive = no such curve, though single readings can be large; an effect the other way counts as inactive or inconclusive. Potency is the fitted concentration of half-maximal effect.

`CC(C)Oc1ccc(CNC(=O)c2ccc(CS(=O)c3cccc(Cl)c3)o2)cc1` (stereo not given) gave HepG2 tox -25.5% and TGFb SMAD3 inh -21.1%.
CN1CCN(c2ncnc3c2ncn3[C@H]2CN(Cc3ccc(-c4ccccc4)cc3)C[C@@H](CO)O2)CC1 was read as HT1080-NT tox 18.4µM*, ATXN viability inconclusive, HepG2 tox 11.2µM*, ATXN2 expr inh inconclusive, HT1080 IDH1KD tx 9.2µM* and TGFb SMAD3 inh inconclusive.
Screening CN(C)c1ccc2cc(C(=O)N[C@@H](CCCN=C(N)CCl)C(=O)NCc3ccccc3)ccc2c1 returned ATXN2 expr inh 30.6µM*.
Cc1ccc(C)c(NC(=O)C2CCN(S(=O)(=O)c3c(C)noc3/C=C/c3cccs3)CC2)c1 was read as HepG2 tox -14.4% and TGFb SMAD3 inh 4.0%.
For CCN1C=CC(=C2C(=O)c3ccccc3C2=O)C=C1 the results were HT1080-NT tox 10µM*, ATXN viability inconclusive, HepG2 tox -81.4%, ATXN2 expr inh 1.12µM*, HT1080 IDH1KD tx 11.2µM* and TGFb SMAD3 inh -5.7%.
Screening Cc1cc(NC(=O)CN(C)S(=O)(=O)c2ccc3c(c2)CCCC(=O)N3)ccc1Br returned HepG2 tox -27.7%, ATXN2 expr inh 15.8µM* and TGFb SMAD3 inh -14.3%.
`CCCCCCCCCCCCCCCC[n+]1ccc(CC(O)c2c(C)[nH]c3ccccc23)c2ccccc21` (stereo not given) gave HepG2 tox 8.91µM* and TGFb SMAD3 inh inconclusive.
For CCOc1ccccc1NC(=O)Cn1c(=O)n(Cc2ccc(OC)cc2)c(=O)c2oc3ccccc3c21 the results were HepG2 tox -1.3% and TGFb SMAD3 inh 0.0%.
Screening O=C(Nc1ccn(CCCN(CCCn2ccc(NC(=O)OCc3ccccc3)nc2=O)CCc2cc3ccccc3[nH]2)c(=O)n1)OCc1ccccc1 returned HT1080-NT tox inconclusive, ATXN viability inactive, HepG2 tox -16.6%, ATXN2 expr inh -14.5%, HT1080 IDH1KD tx 18.4µM* and TGFb SMAD3 inh -15.5%.
For CC(=O)Nc1ccc(NC(=O)c2cc3c(=O)n(Cc4cccnc4)ccc3nc2C)cc1 the results were ATXN viability inactive, HepG2 tox 17.8µM*, ATXN2 expr inh 12.6% and TGFb SMAD3 inh -2.2%.
`COc1ccc(CN2CCN(CC(O)Cn3c4ccccc4c4ccccc43)CC2)cc1` (stereo not given) gave HT1080-NT tox 18.4µM*, ATXN viability inconclusive, HepG2 tox -108.0%, ATXN2 expr inh inconclusive, HT1080 IDH1KD tx inconclusive and TGFb SMAD3 inh inconclusive.
Screening COc1ccc2c(C)c(CCC(=O)NCc3ccc(C)cc3)c(=O)oc2c1 returned ATXN viability inactive, HepG2 tox -2.2%, ATXN2 expr inh -1.8% and TGFb SMAD3 inh -4.7%.
`CCCCN(CC)CCCNC(=S)Nc1ccc2nc(N3CCN(CC)CC3)cc(C)c2c1` gave HT1080-NT tox 16.4µM*, ATXN viability inconclusive, HepG2 tox -33.9%, ATXN2 expr inh inconclusive, HT1080 IDH1KD tx inconclusive and TGFb SMAD3 inh -1.1%.
CC(C)Cn1cnc2c(N)nc3ccccc3c21 was read as HT1080-NT tox -13.3%, ATXN viability inactive, HepG2 tox -2.0%, ATXN2 expr inh 21.7µM*!, HT1080 IDH1KD tx -11.6% and TGFb SMAD3 inh 13.3%.
For CCCn1c(CC)nc([N+](=O)[O-])c1S(=O)(=O)c1ccccc1 the results were HT1080-NT tox inconclusive, HepG2 tox 11.2µM*, ATXN2 expr inh inconclusive, HT1080 IDH1KD tx inconclusive and TGFb SMAD3 inh inconclusive.
Screening CC(=O)Nc1ccc(-c2csc(Nc3ccc(S(N)(=O)=O)cc3)n2)cc1 returned HT1080-NT tox -9.0%, ATXN viability inactive, HepG2 tox -16.1%, ATXN2 expr inh -5.9%, HT1080 IDH1KD tx 1.8% and TGFb SMAD3 inh 6.5%.
For C=C1CCc2c([nH]c3ccc(OCC(C)C)cc23)C1=O the results were HT1080-NT tox 7.31µM*, ATXN viability inconclusive, HepG2 tox 2.51µM*, ATXN2 expr inh inconclusive, HT1080 IDH1KD tx 13µM* and TGFb SMAD3 inh 5.01µM*.
`O=S(=O)(Nc1cccc2ccccc12)c1ccc2ccccc2c1` gave HepG2 tox -18.0% and TGFb SMAD3 inh inconclusive.
c1ccc(-c2nc(N3CCCCC3)nc3ccccc23)cc1 was read as HT1080-NT tox -8.1%, HepG2 tox -32.1%, ATXN2 expr inh 2.6%, HT1080 IDH1KD tx -12.5% and TGFb SMAD3 inh inconclusive.
For Cc1ccc(C)c(S(=O)(=O)ON2C(=O)c3ccccc3C2=O)c1 the results were HT1080-NT tox inconclusive, ATXN viability inconclusive, HepG2 tox -8.8%, ATXN2 expr inh -33.2%, HT1080 IDH1KD tx 13µM* and TGFb SMAD3 inh inconclusive.
Screening CC(C)(C)c1cnc(CSc2cnc(NC(=O)C3CCNCC3)s2)o1 returned ATXN2 expr inh 0.306µM*.
Cc1ccc2occ(CC(=O)Nc3ccc(S(N)(=O)=O)cc3)c2c1 was read as ATXN viability inactive, HepG2 tox -5.0%, ATXN2 expr inh -8.3% and TGFb SMAD3 inh 0.9%.
`C[C@@H]1[C@H](c2ccccc2)OCCS(=O)(=O)N1Cc1ccc(F)cc1` gave HepG2 tox 2.2% and TGFb SMAD3 inh -17.3%.
For NC1=NC[C@@H](CC2CCCCC2)N1CCc1cc(C(F)(F)F)cc(C(F)(F)F)c1 the results were HT1080-NT tox -1.3%, ATXN viability 17.8µM*, HepG2 tox -93.3%, ATXN2 expr inh 20µM*, HT1080 IDH1KD tx inconclusive and TGFb SMAD3 inh inconclusive.
`COc1ccc2cc(C3CC(c4cccs4)=NN3C(C)=O)c(Cl)nc2c1` (stereo not given) gave HT1080-NT tox 8.6%, ATXN viability inactive, HepG2 tox 2.1%, ATXN2 expr inh -2.6%, HT1080 IDH1KD tx 12.9% and TGFb SMAD3 inh 4.5%.

Source: PubChem
